PubChem BioAssay AID602143 (Vanderbilt Specialized Chemistry Center, 2011)
Where “and” joins values, the source holds several entries; their conditions need not be identical. Identical values can stand only once. Unmarked numbers belong to inactive results. Calls of active or inactive are those of the source. Rule as the data show it: active = remaining activity below about 50%; inactive = the rest.

Each compound was assayed against Phospholipase D2 (Homo sapiens) (UniProt O14939) (assay: PLD2 inhibitors in cells, cell-based, HEK293, single concentration (AID 602143;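 also: tested at 200 nM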)). Conditions: HEK293 cellular PLD2 activity, percent of control; hits give low values.
Sequence of Phospholipase D2 (Homo sapiens) (O14939 whole entry, looked up): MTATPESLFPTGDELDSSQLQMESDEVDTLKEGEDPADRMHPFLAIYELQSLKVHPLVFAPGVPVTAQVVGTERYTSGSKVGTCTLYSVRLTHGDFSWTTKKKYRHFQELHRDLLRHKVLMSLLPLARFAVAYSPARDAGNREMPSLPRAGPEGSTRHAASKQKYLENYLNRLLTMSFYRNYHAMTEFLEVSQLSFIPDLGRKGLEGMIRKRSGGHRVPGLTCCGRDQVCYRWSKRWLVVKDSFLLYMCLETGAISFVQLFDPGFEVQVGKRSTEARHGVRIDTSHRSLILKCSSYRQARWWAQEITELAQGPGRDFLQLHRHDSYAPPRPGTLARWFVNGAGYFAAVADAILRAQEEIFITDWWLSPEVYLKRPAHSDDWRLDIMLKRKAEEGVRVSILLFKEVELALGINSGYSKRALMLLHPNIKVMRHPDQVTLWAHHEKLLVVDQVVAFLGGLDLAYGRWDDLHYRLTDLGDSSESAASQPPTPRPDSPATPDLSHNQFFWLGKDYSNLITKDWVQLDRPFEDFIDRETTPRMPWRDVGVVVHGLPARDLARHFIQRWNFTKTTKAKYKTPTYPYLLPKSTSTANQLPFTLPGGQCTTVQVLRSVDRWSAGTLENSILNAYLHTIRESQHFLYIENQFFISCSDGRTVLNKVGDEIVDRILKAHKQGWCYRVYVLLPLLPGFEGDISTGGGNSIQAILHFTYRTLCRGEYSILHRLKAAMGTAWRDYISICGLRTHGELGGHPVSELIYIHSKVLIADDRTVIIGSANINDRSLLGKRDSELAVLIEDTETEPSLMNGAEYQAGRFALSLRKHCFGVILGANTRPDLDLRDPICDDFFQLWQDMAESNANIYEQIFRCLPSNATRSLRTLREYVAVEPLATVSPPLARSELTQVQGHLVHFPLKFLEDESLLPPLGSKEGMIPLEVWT
Sequence of Phospholipase D2 (Homo sapiens) (O14939 whole entry, looked up): as above
Work on `Cc1ccc(C(=O)NCCN2CCN(c3ccncc3)CC2)cc1` yielded a remaining activity of 114%. `C[C@H](CN1CCC2(CC1)CNc1ccccc12)NC(=O)c1ccc2ccccc2c1` was tested, and the remaining activity was 53.8%. With `C[C@@H](CN1CCC(n2c(=O)[nH]c3ccccc32)CC1)NC(=O)c1ccc(Cl)c(Cl)c1` the remaining activity was 76.3%. For `C[C@@H](CN1CCC(n2c(=O)[nH]c3ccccc32)CC1)NC(=O)c1cc2ccccc2[nH]1`, the remaining activity was 0.434% (active). For `C[C@@H](NC(=O)NCCN1CCC(n2c(=O)[nH]c3ccccc32)CC1)c1ccccc1`, the remaining activity was 107% and 123%. Compound `Cc1cc(C)c(S(=O)(=O)NCCN2CCC(n3c(=O)[nH]c4ccccc43)CC2)c(C)c1` has a remaining activity of 98.8%. Work on `O=c1[nH]c2ccccc2n1C1CCN(CCNS(=O)(=O)c2ccc(Cl)cc2)CC1` yielded a remaining activity of 115%. `O=c1[nH]c2ccccc2n1C1CCN(CCNS(=O)(=O)c2cc(Cl)ccc2Cl)CC1` was tested, and the remaining activity was 68.8%. Work on `C[C@@H](CN1CCC(n2c(=O)[nH]c3cc(I)ccc32)CC1)NC(=O)C1CC1c1ccccc1` (stereo not given in full) yielded a remaining activity of 99.2%. `COc1cc(C(=O)NCCN2CCN(c3ccncc3)CC2)ccc1N` showed a remaining activity of 130%. Compound `O=C(NCCN1CCC(n2c(=O)[nH]c3ccccc32)CC1)c1cscn1` has a remaining activity of 57.9%. `COc1cccc(N2CCN(CCNC(=O)c3ccc(F)cc3)CC2)c1` gave a remaining activity of 100%. In the case of `Cc1ccc(S(=O)(=O)NCCN2CCC(n3c(=O)[nH]c4ccccc43)CC2)cc1`, the remaining activity is reported as 77.3%. Work on `COc1cccc(N2CCN(CCNC(=O)c3ccc(C(F)(F)F)cc3)CC2)c1` yielded a remaining activity of 98.3%. For `O=C(NCCN1CCC(n2c(=O)[nH]c3ccccc32)CC1)c1ccc(-c2ccccc2)o1`, the remaining activity was 68.6%. With `O=c1[nH]c2ccccc2n1C1CCN(CCNS(=O)(=O)c2ccc([N+](=O)[O-])cc2)CC1` the remaining activity was 80.3%. Work on `O=C(c1ccc(Cl)cc1)N1CCC(n2c(=O)[nH]c3cc(Cl)ccc32)CC1` yielded a remaining activity of 60.2%. With `C[C@@H](CN1CCC2(C=Cc3ccccc32)CC1)NC(=O)c1ccc2ccccc2c1` the remaining activity was 147%. Work on `O=c1[nH]c2ccccc2n1C1CCN(CCNC(=S)Nc2ccc(Cl)c(Cl)c2)CC1` yielded a remaining activity of 93.9%. In the case of `O=C(NCCN1CCC(n2c(=O)[nH]c3ccccc32)CC1)c1cccc2ccc3ccccc3c12`, the remaining activity is reported as 65.9%. Work on `Cc1ccc(NC(=S)NCCN2CCC(n3c(=O)[nH]c4ccccc43)CC2)cc1` yielded a remaining activity of 146%. In the case of `O=C(NCCN1CCC2(C=Cc3ccccc32)CC1)[C@H]1C[C@@H]1c1ccccc1`, the remaining activity is reported as 130%. Work on `O=C(NCCN1CCC(c2nc3ccccc3[nH]2)CC1)C1CC1c1ccccc1` (stereo not given) yielded a remaining activity of 95.6%. Work on `O=c1[nH]c2ccccc2n1C1CCN(CCNC(=S)Nc2ccccn2)CC1` yielded a remaining activity of 72.7%. In the case of `O=C(NCCN1CCC(n2c(=O)[nH]c3ccccc32)CC1)c1cccc(Cl)n1`, the remaining activity is reported as 75.4%. `CC(C(=O)NCCN1CCC(n2c(=O)[nH]c3ccccc32)CC1)(c1ccccc1)c1ccccc1` showed a remaining activity of 65.3%. Work on `Cn1c(=O)n(C2CCN(CCNC(=O)c3ccc(F)cc3)CC2)c2ccccc21` yielded a remaining activity of 69.8%. In the case of `O=C(NCCN1CCC(n2c(=O)[nH]c3ccccc32)CC1)c1cccc2cccnc12`, the remaining activity is reported as 74.2%. Compound `O=C(CCc1ccc(F)cc1)NCCN1CCC(n2c(=O)[nH]c3ccccc32)CC1` has a remaining activity of 93.5%. For `C[C@H](CN1CCC(n2c(=O)[nH]c3cc(Cl)ccc32)CC1)NC(=O)c1cc2ccccc2[nH]1`, the remaining activity was 25% (active). With `C[C@H](N)CN1CCC(c2nc3ccccc3n2C)CC1` (tested in a mixture with another compound) the remaining activity was 81.2%. `O=C(NCCN1CCC(n2c(=O)[nH]c3cc(Cl)ccc32)CC1)c1ccc2ccccc2c1` was tested, and the remaining activity was 63.9%. `O=C(NCCN1CCC(n2c(=O)[nH]c3ccccc32)CC1)c1cc2ccccc2c2ccccc12` gave a remaining activity of 51.2%. For `O=C(NCCN1CCN(c2ccncc2)CC1)c1ccc2ccccc2c1`, the remaining activity was 110%. Compound `C[C@@H](CN1CCC(n2c(=O)[nH]c3ccccc32)CC1)NC(=O)COc1ccccc1` has a remaining activity of 88.2%. In the case of `O=C(NCCN1CCC2(C=Cc3ccccc32)CC1)c1cnc2ccccc2c1`, the remaining activity is reported as 92.4%. With `O=C(NCCN1CCC(n2c(=O)[nH]c3ccccc32)CC1)c1ccc2cccc3c2c1CC3` the remaining activity was 98%. `C[C@@H](CN1CC=C(n2c(=O)[nH]c3ccccc32)CC1)NC(=O)c1ccc2ccccc2c1` was tested, and the remaining activity was 15.3% (active). With `CC(C)C(=O)N[C@@H](C)CN1CCC(n2c(=O)[nH]c3ccccc32)CC1` the remaining activity was 106%. `C[C@@H](CN1CCC(n2c(=O)[nH]c3ccc(F)cc32)CC1)NC(=O)c1ccc(Cl)cc1` was tested, and the remaining activity was 68.3%.
